Our source for the inhibition and normalized cell count values is PubChem BioAssay AID1273 (Columbia University Molecular Screening Center, 2008).

The structures appear in SMILES notation. Among all 130,000 compounds or so, about 1,200 (0.92%) were called active.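 Rule for the calls: active = inhibition above the mean plus 3 SD, with well images judged a real hit on visual review (cut at about 60% in these data, passing the limit was not always enough); inconclusive = inhibition over the cutoff but images rejected on review; inactive = inhibition not above the cutoff.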 Shown is part of a subset that was picked to be rich in actives.

This test can be described thus: inhibitors of insulin promoter-driven GFP, primary screen, imaging, TRM-6 cells (human fetal islet line), eGFP reporter, cell count (AID 1273;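 for normalized cell count: cells exposed to compound for 48 h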). As to conditions: at 2 µM, reporter expression induced with tamoxifen; inhibition: stronger effect = higher value; normalized cell count: measured here: cell count, toxicity.
As usually defined, the inhibition is the change of the read-out against control, counted positive when it falls. As to `O=Cc1ccc(OCc2cn3ccccc3n2)cc1`, the inhibition is 36.4% (inactive) and the normalized cell count stood at 194%.
The like results for `CCCCOC(=O)Nc1nccs1` were, in that order, 93.8% (active) and 53.2%.
The matching figures for `Cc1ccc(NC(=O)CCN2CCc3ccccc3C2)cc1`: 28.6% (inactive) and 64.3%.
The like results for `CCc1nnc(NS(=O)(=O)c2ccc(NC(=S)NC(=O)c3cccs3)cc2)s1` were, in that order, -11.1% (inactive) and 96.4%.
As to `COC(=O)c1ccc(CN(c2ccccc2OC)S(=O)(=O)c2cccs2)o1`, the inhibition is 7.89% (inactive) and the normalized cell count is 71.6%.
The matching figures for `Cc1cccc(N2CC(C)Cn3c2nc2c3c(=O)n(CC(=O)OCc3ccccc3)c(=O)n2C)c1` (configuration not stated): 87.5% (active) and 63.7%.
With `COc1ccccc1N(C)S(=O)(=O)c1ccc(Cl)c(C(=O)N2CCC(C(N)=O)CC2)c1`, the inhibition is 18.2% (inactive) and the normalized cell count stood at 83.5%.
For `O=C(Nc1ccc(F)cc1)N1CCCC(c2nc3c(nnn3Cc3ccccc3Cl)c(=O)[nH]2)C1` (configuration not stated), the inhibition was -42.9% (inactive) and the normalized cell count amounted to 122%.
Regarding `CN1CCN(C(=O)CCc2ncc(C(F)(F)F)cc2Cl)CC1`, the inhibition is 9.09% (inactive) and the normalized cell count was found to be 150%.
`CCN1CCN(c2ccc(NC(=O)c3cnccn3)cc2)CC1`: the inhibition is -35.7% (inactive) and the normalized cell count amounted to 74.9%.
As to `O=c1c([N+](=O)[O-])cccn1Cc1ccc(F)cc1Cl`, the inhibition was 73.3% (active) and the normalized cell count came to 83.1%.
On to `CNS(=O)(=O)c1ccc(NC(=O)C2CC(=O)N(c3ccc(Cl)cc3)C2)cc1` (configuration not stated), for which the inhibition is 63.6% (inactive) and the normalized cell count was determined as 32.9%.
The like results for `CC(=O)c1cccc(NC(=O)N2CCCC2C(=O)NCCc2ccccc2)c1` (configuration not stated) were, in that order, 82.1% (active) and 27.6%.
The like results for `CC(C)C(=O)NCc1cc(-c2ccc(Cl)cc2)no1` were, in that order, 55% (inactive) and 86.2%.
For the compound `Cn1c(=O)n(CCc2ccccc2)c(=O)c2c1nc1n2CCCN1c1ccccc1`, the inhibition was -196% (inactive) and the normalized cell count amounted to 86.5%.
The matching figures for `Cc1cc(C)c2c(n1)nn1c(N3CCN(c4cccc(Cl)c4)CC3)cc(C)nc21`: -82.8% (inactive) and 99.8%.
The matching figures for `O=C(CSc1nc2ccccc2[nH]1)c1cccs1`: 42.9% (inactive) and 105%.
In the case of `O=C(Cc1cccc2ccccc12)NCCC1=CCCCC1`, the inhibition is -22.2% (inactive) and the normalized cell count is 92.7%.
For `Cc1ccc(N(C(=O)c2ccc(CN3CCOCC3)o2)C(C(=O)NCCC(C)C)c2cccs2)c(C)c1` (configuration not stated), the inhibition was 8.11% (inactive) and the normalized cell count stood at 114%.
The matching figures for `Cc1ccc(CC(=O)Nc2cccc(C#N)c2)cc1`: -16.7% (inactive) and 153%.
On to `O=C(COC(=O)c1ccccn1)Nc1cccc2ccccc12`, for which the inhibition was -83.3% (inactive) and the normalized cell count was 96%.
As to `Cc1ccc(C(=O)/C=C/c2c(C)nn(-c3ccccc3)c2Cl)cc1`, the inhibition was -16.7% (inactive) and the normalized cell count amounted to 102%.
The matching figures for `COCc1cc(C(C)=O)ccc1OC`: 30.8% (inactive) and 97.5%.
For the compound `CCSc1nnc(NC(=O)c2ccc(C)cc2)s1`, the inhibition was -38.7% (inactive) and the normalized cell count amounted to 45.1%.
The like results for `N/C(=N\OC(=O)N1c2ccccc2Sc2ccccc21)c1ccc(Br)cc1` were, in that order, 79.3% (active) and 124%.
Take `COC(=O)Cn1c(=NC(=O)c2cc(OC)c(OC)c(OC)c2)sc2cc(OC)ccc21`: the inhibition is -14.3% (inactive) and the normalized cell count stood at 101%.
The matching figures for `COc1cc(C(=O)Nc2nccs2)cc(OC)c1OC`: -25.3% (inactive) and 97.1%.
For `COC(=O)c1nc(NC(=O)c2ccc(F)cc2)n[nH]1`, the inhibition is 28.6% (inactive) and the normalized cell count was 129%.
Consider `CN(C)CCNC(=O)/C(=C/c1cccc([N+](=O)[O-])c1)NC(=O)c1ccccc1`, for which the inhibition was -14.3% (inactive) and the normalized cell count was 101%.
Regarding `CCc1ccc(NC(=O)c2ccc(Cn3cc([N+](=O)[O-])cn3)cc2)cc1`, the inhibition is 6.25% (inactive) and the normalized cell count came out at 63.8%.
The like results for `CCN1CCN(c2ccc([N+](=O)[O-])cc2C(=O)c2ccc(Cl)cc2)CC1` were, in that order, -83.3% (inactive) and 81.5%.
With `CN(C)/C=C(/C(=O)c1ccccc1)S(=O)(=O)c1ccc(Cl)cc1`, the inhibition is -23.8% (inactive) and the normalized cell count came to 70.5%.
The like results for `COc1ccc(S(=O)(=O)Nc2c(C)n(C)n(-c3ccccc3)c2=O)cc1` were, in that order, 22.7% (inactive) and 104%.
On to `CCC(=O)c1ccc(OCC(O)Cn2nc(C)c(C(C)=O)c2C)cc1` (configuration not stated), for which the inhibition is 20% (inactive) and the normalized cell count came to 57.4%.
The matching figures for `CCOC(=O)c1nnn(-c2nonc2-n2cccc2)c1CN1CCOCC1`: 13.9% (inactive) and 62.1%.
Turning to `O=C(O)CSc1nnc(-c2ccc3c(c2)OCO3)n1-c1ccccc1`, the inhibition was 15% (inactive) and the normalized cell count was found to be 96.8%.
The like results for `Nc1cccc(CCc2nc3ccccc3[nH]2)c1` were, in that order, 17.2% (inactive) and 146%.
The matching figures for `Cc1c(Nc2nc3ccccc3nc2NS(=O)(=O)c2cccs2)c(=O)n(-c2ccccc2)n1C`: 75% (active) and 38.1%.
Regarding `CCOC(=O)c1nnn(-c2nonc2-n2cccc2)c1CN1CCC(C(=O)OCC)CC1`, the inhibition was 13.9% (inactive) and the normalized cell count stood at 99.3%.
The like results for `Cc1cnc(C(=O)OCC(=O)Nc2ccc(Cl)cc2Cl)cn1` were, in that order, 81.5% (active) and 20%.
Take `COc1ccc(Cn2nnc3c(=O)[nH]c(C4CCN(C(=O)c5ccccc5Cl)CC4)nc32)cc1`: the inhibition is 72.7% (active) and the normalized cell count was 34.3%.
Take `Cc1ccccc1NC(=O)c1nn(-c2ccc(F)c(F)c2)ccc1=O`: the inhibition was 25% (inactive) and the normalized cell count was 93.8%.
For `CCOC12CC(C)(C)CC(C)(CC3=C1C(=O)CC(C)(C)C3)C2` (configuration not stated), the inhibition was 73.7% (active) and the normalized cell count worked out at 4.89%.
The matching figures for `Cc1ccc(-n2cc(CN(C)Cc3nccn3C)c(-c3cccc(C)c3)n2)cc1`: 41.7% (inactive) and 124%.
For `O=C(CSc1nnnn1-c1ccc2c(c1)CCC2)Nc1ccc2c(c1)OCCO2`, the inhibition was 28.6% (inactive) and the normalized cell count turned out to be 88.2%.
Regarding `COC(=O)C(NS(=O)(=O)c1ccc(F)cc1)c1ccccc1` (configuration not stated), the inhibition was -16.3% (inactive) and the normalized cell count was 140%.
The like results for `CC(Oc1ccc(Cl)cc1)C(=O)OCC(=O)Nc1ncc(Cl)cc1Cl` (configuration not stated) were, in that order, 20% (inactive) and 100%.
`Cc1cc(C)c2c(n1)nn1c(N3CCOCC3)cc(C)nc21`: the inhibition is 74.3% (active) and the normalized cell count amounted to 60.7%.
The matching figures for `O=C(COC(=O)c1ccc(O)cc1)Nc1nccs1`: 16.7% (inactive) and 74.1%.
As to `CCn1c(SCc2ccccc2)nc2c(c1=O)SCC2`, the inhibition is 48.6% (inactive) and the normalized cell count amounted to 108%.
The matching figures for `COC(=O)C1=C(C)N(c2ccc(Br)cc2)C(=O)/C1=C\c1ccco1`: 25.6% (inactive) and 98.3%.
The matching figures for `COc1cccc(NC(=O)CS(=O)(=O)c2cn(CC(=O)N3CCOCC3)c3ccccc23)c1`: -16.7% (inactive) and 88.8%.
The matching figures for `CCOC(=O)c1ccc(NC(=O)C2CC(=O)Nc3nc4ccccc4n32)cc1` (configuration not stated): -36.4% (inactive) and 131%.
In the case of `Cc1cc(C#N)c(SCC(N)=O)nc1-c1ccc(F)cc1`, the inhibition was 14.3% (inactive) and the normalized cell count is 121%.
The like results for `COc1ccc(N2C(=O)/C(=C\c3ccco3)N=C2SCC(N)=O)cc1Cl` were, in that order, 91.7% (active) and 75.5%.
The like results for `N/C(=N\OC(=O)COc1ccc([N+](=O)[O-])cc1)c1ccc(Br)cc1` were, in that order, -81.2% (inactive) and 113%.
The matching figures for `O=C(O)C1C2CC2CN1C(=O)c1ccc(Cl)cc1Cl` (configuration not stated): -5.56% (inactive) and 121%.
Regarding `Cc1nc(NC(=O)CN(C)S(=O)(=O)c2ccc(Cl)cc2)sc1C`, the inhibition is 80% (active) and the normalized cell count worked out at 67.9%.
The matching figures for `O=[N+]([O-])c1ccc(N2CCN(S(=O)(=O)c3ccc4ccccc4c3)CC2)cc1NCc1ccco1`: -18.5% (inactive) and 121%.
With `Cc1cc(NC(=O)CSc2nc3ccccc3n2CC(C)C)no1`, the inhibition is -41.7% (inactive) and the normalized cell count was 96.4%.
Consider `Cn1c(N)c(C(=O)COC(=O)c2cnc(Cl)c(Cl)c2)c(=O)n(C)c1=O`, for which the inhibition was -42.9% (inactive) and the normalized cell count turned out to be 106%.
On to `C/C(Cn1nnc2ccccc21)=N\OC(=O)c1cc(F)c(F)cc1Cl`, for which the inhibition is -55% (inactive) and the normalized cell count is 99.6%.
In the case of `O=c1[nH]c(CN2CCOCC2)nc2scc(-c3ccccc3)c12`, the inhibition is 25% (inactive) and the normalized cell count amounted to 148%.
The matching figures for `O=C(Nc1ccc(N2CCN(C(=O)C3CC3)CC2)cc1)c1cccs1`: 36.8% (inactive) and 132%.
Regarding `COCCNC(=O)NC(=O)COC(=O)C1(c2ccc(Cl)cc2)CC1`, the inhibition is 38.9% (inactive) and the normalized cell count worked out at 75.1%.
The matching figures for `O=C(Nc1nnc(SCc2ccccc2)s1)c1ccco1`: 0% (inactive) and 86.4%.
In the case of `COc1ccc([N+](=O)[O-])cc1NC(=O)COC(=O)/C=C/c1ccco1`, the inhibition was -14.3% (inactive) and the normalized cell count came to 128%.
In the case of `Cc1ccc(Nc2nnc(SCc3ccccc3)s2)cc1`, the inhibition was 100% (active) and the normalized cell count amounted to 9.38%.
The like results for `C=CCC1(CC=C)CCCN1C(=O)CC1C(=O)NCCN1Cc1ccccc1OC` (configuration not stated) were, in that order, 20% (inactive) and 91.1%.
The like results for `O=C(O)CSCC(=O)Nc1ccc(C(F)(F)F)cc1` were, in that order, 29.4% (inactive) and 92.1%.
The like results for `COc1ccc(NC(=O)CSc2nnc(-c3cccs3)n2Cc2ccco2)cc1OC` were, in that order, 72.7% (active) and 109%.
For the compound `O=C(NNc1cc(Cl)ccc1Cl)c1cccnc1Cl`, the inhibition is 11.1% (inactive) and the normalized cell count came out at 114%.
The matching figures for `Cc1cc2nnc(SCC(=O)N3CCN(c4ccccc4)CC3)n2c(N)n1`: 74.3% (active) and 82.1%.
Take `O=[N+]([O-])c1ccc(N2CCN(c3ccc(O)cc3)CC2)c(Cl)c1`: the inhibition was 86.7% (active) and the normalized cell count was 135%.
Turning to `Cc1ccc(O)c(CCc2ccccc2)n1`, the inhibition was 91.9% (active) and the normalized cell count stood at 94.3%.
Consider `Cc1ccc(NC(=O)CSc2nnc(-c3cnccn3)n2Cc2ccco2)cc1C`, for which the inhibition was -21.6% (inactive) and the normalized cell count stood at 100%.
The matching figures for `CC(C)(C)SCCNC(=O)c1cccc([N+](=O)[O-])c1`: -42.9% (inactive) and 85.5%.
As for `CCOC(=O)c1cc(C)sc1NC(=O)C1CCC1`, the inhibition was 87.5% (active) and the normalized cell count stood at 161%.
The like results for `Cc1onc(-c2ccccc2)c1C(=O)N1CCOCC1` were, in that order, -90% (inactive) and 78.8%.
In the case of `Cc1nn(-c2ccc([N+](=O)[O-])cc2)c(N)c1-c1ccccc1`, the inhibition was 25% (inactive) and the normalized cell count was found to be 95.4%.
The matching figures for `COc1cccc(NC(=O)C2CCCN2C(=O)OCc2ccccc2)c1` (configuration not stated): -34.4% (inactive) and 106%.
Take `CCCOc1ccc(NC(=O)C2CCCNC2=O)cc1` (configuration not stated): the inhibition is 5.71% (inactive) and the normalized cell count worked out at 82.1%.
Take `CCCCNC(=O)N1CCN(S(C)(=O)=O)CC1`: the inhibition is -42.9% (inactive) and the normalized cell count was 86.1%.
On to `O=CN1CCN(C2CC(=O)N(c3ccc4c(c3)OCO4)C2=O)CC1` (configuration not stated), for which the inhibition is 20.9% (inactive) and the normalized cell count stood at 129%.
The matching figures for `CCCNCc1cc(OCC)c(OCC(=O)Nc2ccccc2)cc1Br`: 0% (inactive) and 99%.
As for `CC(=O)c1cc(C#N)c(SCC(=O)C(C)(C)C)nc1C`, the inhibition was 65.4% (active) and the normalized cell count came out at 142%.
